Consider eight molecules from PubChem BioAssay (Tox21).

Inconclusive results are not listed. The source made the active and inactive calls. Unless noted, calls come from the whole dose curve; as a rule, active = well fitted curve in the direction sought with a large enough effect in the repeat runs; inconclusive = weak or mixed curves; inactive = no such curve, though single readings can be large; an effect the other way counts as inactive or inconclusive.

For assay [1], the target named is Luciferin 4-monooxygenase (Photinus pyralis) (UniProt P08659). The experiment in a line: qHTS assay to identify small molecule inhibitors of firefly luciferase (AID 1224835). Note: nearly all actives have a fitted effect of over 25% in size. Note: potency is the fitted concentration of half-maximal effect. The procedure, abridged: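 Quantitative HTS format; KM concentrations of both substrates. Purified P. pyralis FLuc activity quantified from luminescence images.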
Luciferin 4-monooxygenase (Photinus pyralis), sequence (P08659 whole entry, looked up): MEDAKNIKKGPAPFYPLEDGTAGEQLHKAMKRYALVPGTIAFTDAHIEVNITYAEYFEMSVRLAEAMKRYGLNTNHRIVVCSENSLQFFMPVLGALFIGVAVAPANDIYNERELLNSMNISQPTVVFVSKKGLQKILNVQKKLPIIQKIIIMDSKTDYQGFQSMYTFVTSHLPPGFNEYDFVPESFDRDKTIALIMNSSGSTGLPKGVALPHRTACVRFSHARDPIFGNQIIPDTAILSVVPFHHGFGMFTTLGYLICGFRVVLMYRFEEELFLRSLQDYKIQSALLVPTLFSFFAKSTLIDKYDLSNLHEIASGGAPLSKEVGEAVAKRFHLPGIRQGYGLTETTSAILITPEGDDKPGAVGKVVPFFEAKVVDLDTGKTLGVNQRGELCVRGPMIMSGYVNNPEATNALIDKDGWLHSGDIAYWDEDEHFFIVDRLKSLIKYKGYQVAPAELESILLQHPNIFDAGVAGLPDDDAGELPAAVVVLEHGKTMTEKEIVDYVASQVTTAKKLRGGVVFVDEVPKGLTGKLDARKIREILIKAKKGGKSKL
A short description of assay [2]: qHTS assay to identify small molecule agonists of the constitutive androstane receptor (CAR) signaling pathway - cell viability counter screen (AID 1224836). Note: series mostly up to about 92 µM; nearly all actives have a fitted effect of over 45% in size. The procedure, abridged: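 Multiplexed viability check: HepG2-CYP2B6-hCAR cells, 15-point compound dosing, 0.75 uM PK11195 final, 23 h at 37 C, CellTiter-Fluor fluorescence.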
The nature of assay [3]: qHTS assay to identify small molecule antagonists of the constitutive androstane receptor (CAR) signaling pathway - cell viability counter screen (AID 1224837). Note: series mostly up to about 92 µM; nearly all actives have a fitted effect of over 45% in size. In outline: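 To flag cytotoxic false antagonists, HepG2 hCAR/CYP2B6-2.2kb cells were treated 23 hr with 15-concentration compound series and 50 nM CITCO at 37 C/5% CO2; CellTiter-Fluor fluorescence was the measured end point.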

The target of assay [4] is Nuclear receptor subfamily 1 group I member 3 (Homo sapiens) (UniProt Q14994). Description: qHTS assay to identify small molecule antagonists of the constitutive androstane receptor (CAR) signaling pathway (AID 1224838).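 Note: HepG2 cells stably expressing hCAR with CYP2B6 luciferase reporter stimulated by CITCO; nearly all actives have a fitted effect of over 40% in size.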 In outline: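 Human hepatoma HepG2 cells expressing hCAR and a CYP2B6 promoter (2.2 kb) luciferase construct; compound titration (15 points) with 50 nM CITCO final, 24 h at 37 C/5% CO2; luminescence via ONE-Glo after 30 min at room temperature.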
Nuclear receptor subfamily 1 group I member 3 (Homo sapiens), sequence (Q14994 whole entry, looked up): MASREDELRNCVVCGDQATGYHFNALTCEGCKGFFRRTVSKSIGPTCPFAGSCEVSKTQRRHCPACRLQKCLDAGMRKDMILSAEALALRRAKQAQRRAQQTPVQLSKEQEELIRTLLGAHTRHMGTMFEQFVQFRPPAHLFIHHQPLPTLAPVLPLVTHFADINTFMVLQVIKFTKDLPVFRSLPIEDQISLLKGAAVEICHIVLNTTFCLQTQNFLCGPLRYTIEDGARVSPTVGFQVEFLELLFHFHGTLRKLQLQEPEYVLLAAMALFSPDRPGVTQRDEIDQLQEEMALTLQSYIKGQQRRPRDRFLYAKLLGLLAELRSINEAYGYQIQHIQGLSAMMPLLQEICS

The target is the same in assay [5]. Description: qHTS assay to identify small molecule agonists of the constitutive androstane receptor (CAR) signaling pathway (AID 1224839).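 For activation: HepG2 cells stably carrying human CAR and a CYP2B6 luciferase reporter; series mostly up to about 92 µM.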 Note: nearly all actives have a fitted effect of over 15% in size. Note: potency is the fitted concentration of half-maximal effect. In outline:
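Using human hepatoma HepG2 cells engineered with hCAR and a CYP2B6-2.2kb reporter, 15-concentration compound series were incubated 24 h alongside PK11195 at 0.75 uM final, with luminescence quantified afterwards.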

Assay [6] in a line: qHTS assay to identify small molecule antagonists of the estrogen related receptor signaling pathway with the pleiotropic PPARgamma coactivator (PGC) from Tox21 10K library - cell viability counter screen (AID 1224840; active = well fitted cell-killing curve with a large enough effect in the repeat runs, not every such curve was filed as active; note: nearly all actives have a fitted effect of over 40% in size). In outline:
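Seeded PGC/ERR cells (2,000/well, 6 h, 37 C/5% CO2) get compound by pin tool; 17.5 h incubation at 37 C; CellTiter-Fluor added, 30 min, fluorescence measured.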

Assay [7] can be described thus: qHTS assay to identify small molecule agonists of the hypoxia (HIF-1) signaling pathway - cell viability counter screen (AID 1224844; calls by dose curve; note: nearly all actives have a fitted effect of over 50% in size). The procedure, abridged:
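HRE-bla ME-180; 0.5% dFBS; cpd 17 h, 37C, 5% CO2; CellTiter-Glo lum., 30 min RT, post-FRET read, same wells.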

Assay [8] is described as follows: qHTS assay to identify small molecule agonists of the hypoxia (HIF-1) signaling pathway (AID 1224846; active = well fitted activation curve with a large enough effect in the signal ratio in the repeat runs, not every such curve was filed as active; the % refers to the signal ratio). In outline:
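Reporter induction in HRE-bla ME-180 cells is taken as agonism: cells sit 5 hrs after plating, receive compounds or DMSO only, incubate 17 hrs at 37C under 5% CO2, and are loaded with CCF4-AM for beta-lactamase FRET measurement.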

Assay [9] is described as follows: qHTS assay to identify small molecule agonists of H2AX - cell viability counter screen (AID 1224847; calls by dose curve; note: top concentration of the series differs between compounds; nearly all actives have a fitted effect of over 30% in size). The procedure, abridged: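 After overnight plating of 1000 CHO-K1 cells per well, a 15-concentration compound series was applied for 3 hr at 37C. Luminescence from CellTiter-Glo, read following 30 min at room temperature, reflected cell viability.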
Assay [10] can be described thus: qHTS RealTime-Glo MT Cell Viability Assay in HepG2 cells - 24 hour (AID 1224867). Note: nearly all actives have a fitted effect of over 50% in size. The procedure, abridged:
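HepG2 cells (600/well) were dispensed with RealTime-Glo reagents, incubated 5 h at 37 °C, then treated with compounds in DMSO for up to 40 h. Nonlytic NanoLuc luminescence reflecting viable cells was read at each stated time point.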

A short description of assay [11]: qHTS RealTime-Glo MT Cell Viability Assay in HEK293 cells - 32 hour (AID 1224868). Note: top concentration of the series differs between compounds; nearly all actives have a fitted effect of over 50% in size. The procedure, abridged:
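HEK293 cells seeded with NanoLuc/prosubstrate reagent, rested 5 h at 37 C, then dosed and kept at 37 C up to 40 h. Nonlytic real-time luminescence from viable cells read at 0, 8, 16, 24, 32 and 40 h.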

A short description of assay [12]: A CellTox Green Cytotoxicity Assay to monitor cytotoxicity in HEK293 cells - 0 hour (AID 1224869). Note: nearly all actives have a fitted effect of over 50% in size. In outline: (§1)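 Tox21 screen in HEK293: membrane-impermeant cyanine dye fluoresces on binding dead-cell DNA; compound pinned 5 h post-seeding, plates held at 37 C, signal read repeatedly through 40 h.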
Assay [13] is described as follows: qHTS RealTime-Glo MT Cell Viability Assay in HepG2 cells - 40 hour (AID 1224870). Note: nearly all actives have a fitted effect of over 50% in size. The procedure, abridged:
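HepG2 cells mixed with RealTime-Glo MT reagents (NanoLuc plus cell-permeant prosubstrate) were seeded at 600 cells/well, incubated 5 h at 37 C/5% CO2, then pinned with compounds in DMSO; nonlytic luminescence tracked viability during 40 h treatment.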

Assay [14] is described as follows: A CellTox Green Cytotoxicity Assay to monitor cytotoxicity in HEK293 cells - 40 hour (AID 1224871). Note: nearly all actives have a fitted effect of over 45% in size. In outline: as §1
The target of assay [15] is Thyrotropin receptor (Homo sapiens) (UniProt P16473). The experiment in a line: qHTS assay to identify small molecule agonists of the thyroid stimulating hormone receptor (TSHR) signaling pathway (AID 1224843; calls by dose curve; note: nearly all actives have a fitted effect of over 45% in size). The procedure, abridged: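 Compounds are titrated over 15 concentrations, in triplicate, onto TSHR-HEK293 cells seeded at 800/well. Plates sit 30 min at room temperature before cAMP-d2 and anti-cAMP cryptate are added; signal is read after a further hour.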
Thyrotropin receptor (Homo sapiens), sequence (P16473 whole entry, looked up): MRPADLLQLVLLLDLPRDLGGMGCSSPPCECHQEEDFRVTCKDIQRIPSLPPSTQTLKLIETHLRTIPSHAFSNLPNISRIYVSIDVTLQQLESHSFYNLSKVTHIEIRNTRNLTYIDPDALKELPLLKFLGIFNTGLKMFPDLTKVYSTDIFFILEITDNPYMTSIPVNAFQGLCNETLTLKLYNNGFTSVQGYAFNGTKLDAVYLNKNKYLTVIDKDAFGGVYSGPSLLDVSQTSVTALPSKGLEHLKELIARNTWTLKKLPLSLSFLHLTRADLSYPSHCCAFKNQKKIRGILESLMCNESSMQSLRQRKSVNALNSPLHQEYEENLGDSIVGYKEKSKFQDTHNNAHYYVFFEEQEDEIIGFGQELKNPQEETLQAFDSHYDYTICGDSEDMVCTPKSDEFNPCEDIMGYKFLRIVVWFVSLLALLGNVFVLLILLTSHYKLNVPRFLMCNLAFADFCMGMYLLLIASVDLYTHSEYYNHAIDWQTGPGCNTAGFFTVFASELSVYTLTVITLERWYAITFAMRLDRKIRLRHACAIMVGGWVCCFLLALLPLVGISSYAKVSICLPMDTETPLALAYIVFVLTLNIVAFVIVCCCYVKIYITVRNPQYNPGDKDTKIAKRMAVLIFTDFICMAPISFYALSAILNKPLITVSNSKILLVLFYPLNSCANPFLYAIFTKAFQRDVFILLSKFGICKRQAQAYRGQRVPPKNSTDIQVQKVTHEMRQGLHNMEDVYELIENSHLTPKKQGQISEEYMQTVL

A short description of assay [16]: qHTS assay to identify small molecule antagonists of the estrogen related receptor signaling pathway with the pleiotropic PPARgamma coactivator (PGC) from Tox21 10K library (AID 1224841; call rule not given here). The procedure, abridged:
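Test chemicals dissolved in DMSO were applied to pre-incubated (6 h) PGC/ERR cells at 2,000 cells/well for an 18 h, 37 C treatment; reporter luminescence was then read using One-Glo.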

Assay [17] in a line: qHTS assay to identify small molecule agonists of the estrogen related receptor signaling pathway with the pleiotropic PPARgamma coactivator (PGC) from Tox21 10K library (AID 1224842). Note: nearly all actives have a fitted effect of over 15% in size. The procedure, abridged: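 PGC/ERR reporter cells (NTP line) were seeded 2,000 per well, rested 6 h at 37 C/5% CO2, then pin-dosed with compounds in DMSO for 18 h at 37 C; luciferase read by One-Glo luminescence after 30 min at room temperature.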

Assay [18] is described as follows: qHTS assay to identify small molecule agonists of H2AX (AID 1224845; active = well fitted activation curve with a large enough effect in the signal ratio in the repeat runs, not every such curve was filed as active; the % refers to the signal ratio). In outline:
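Wild-type CHO-K1 cells plated overnight, then exposed 3 hr at 37C to compounds at 15 concentrations (0.76% DMSO). Lysed, then HTRF anti-pH2AX(S139)-cryptate/anti-H2AX-d2 detection after 24 hr at room temperature; emissions 665 and 620 nm.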

Assay [19] can be described thus: qHTS assay to identify small molecule antagonists of the estrogen related receptor (ERR) signaling pathway from Tox21 library (AID 1224848). Note: nearly all actives have a fitted effect of over 50% in size. In outline:
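First, 2,000 ERR cells per well were plated and held 6 h at 37 C/5% CO2. Next, compounds in DMSO were pinned in and left 18 h at 37 C. Finally, ONE-Glo was added and luminescence read after 30 min at room temperature.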

Assay [20] is described as follows: qHTS assay to identify small molecule agonists of the estrogen related receptor (ERR) signaling pathway from Tox21 library (AID 1224849; calls by dose curve; note: nearly all actives have a fitted effect of over 15% in size). The procedure, abridged:
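Tox21 compounds tested for ERR agonism in an NTP reporter cell line: 18 h treatment at 37 C, then ONE-Glo luminescence.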

For `O=S(=O)(O)c1cc(O)c(O)c(S(=O)(=O)O)c1`, the Potency result in assay [1], in assay [4], in [5], in assay [7], in assay [11] and in assay [13] was “inactive” each time. For the same molecule, the Potency entry in assay [14] was “inactive”. Moreover, the outcome in assay [2], in [3], in [6], in assay [8], in assay [9] and in assay [10] was inactive. The molecule was called inactive in [12].

As to `NC(=O)N1c2ccccc2CC(=O)c2ccccc21`, the Potency entry in assay [1], in assay [4], in assay [5], in [15], in [11] and in [13] was “inactive” in each case. In addition, the Potency entry in assay [14] was “inactive”. The molecule was called inactive in assay [2], in assay [3], in assay [6], in [8], in assay [9] and in assay [10].

Turning to `Cc1cccc(C)c1NC(=O)CC12CCCN1CCC2`, the Potency result in [1], in assay [4], in [5], in assay [16], in assay [17] and in assay [15] was “inactive” throughout. Further, the Potency result in assay [7], in [18], in [19], in assay [11], in assay [13] and in assay [14] was “inactive” in each case. Also, the molecule was called inactive in assay [2], in assay [3], in [8], in [9], in assay [20] and in assay [10]. In assay [12], the outcome was inactive.

As to `O=C1c2ccccc2C(=O)c2cc(O)ccc21`, the Potency was 28.3 µM (active) in assay [1] and 54.5 µM (active) in assay [5]. For the same molecule, the molecule was called inactive in assay [2], in [3], in [6], in assay [8], in assay [10] and in assay [12]. The Potency result in [4], in assay [15], in [7] and in assay [13] was “inactive” in each case.

On to `C=C(C)C(=O)OCCOCCOCCOCCOC(=O)C(=C)C`, for which the Potency entry in assay [1], in [4], in [5], in [15], in assay [13] and in assay [14] was “inactive” in each case. In addition, the call in assay [2], in [3], in [6], in assay [8], in assay [9] and in [10] was inactive. In [12], the outcome was inactive.

Turning to `CC/C=C\CCOC(C)OCC` (stereo not given), the Potency entry in [1], in assay [4], in [5], in assay [15], in [7] and in assay [18] was “inactive” in each case. Further, the Potency entry in assay [11], in assay [13] and in [14] was “inactive” throughout. The result in [2], in [3], in assay [6], in assay [8], in assay [10] and in assay [12] was inactive.

Consider `OCCc1ccccn1`, for which the Potency result in assay [1], in assay [4], in assay [5], in [7], in assay [18] and in [11] was “inactive” in each case. Further, the Potency entry in assay [13] and in [14] was “inactive” in each case. Further, the molecule was called inactive in assay [2], in [3], in assay [6], in [8], in [9] and in assay [10]. The molecule was classed as inactive in assay [12].

For `C[C@@H]1C[C@H]2[C@@H]3C[C@H](F)C4=CC(=O)C(Cl)=C[C@]4(C)[C@@]3(F)[C@@H](O)C[C@]2(C)[C@@]1(O)C(=O)CO`, the Potency entry in [1], in [4], in assay [5], in assay [15], in assay [11] and in [13] was “inactive” each time. The Potency result in assay [14] was “inactive”. For the same molecule, the molecule was classed as inactive in [2], in assay [3], in assay [6], in assay [8], in assay [9] and in assay [10]. In addition, the result in assay [12] was inactive.
